Inconclusive results are not listed. Where a call stands in place of a potency, no number is given. The source made the active and inactive calls. Calls come from the whole dose curve; as a rule, active = well fitted cell-killing curve with a large enough effect in the repeat runs; inconclusive = weak or mixed curves, or effect the other way; inactive = no such curve, though single readings can be large or run the other way.
Experiment: qHTS assay to identify small molecule agonists of the RXR signaling pathway - cell viability counter screen (AID 1159529); note: nearly all actives have a fitted effect of over 50% in size
Settings: RXR-alpha-bla HEK293T viability, CellTiter-Glo, 16 h; series mostly up to 76.8 µM
Source text: National Center for Advancing Translational Sciences [NCATS]
NIH Chemical Genomics Center [NCGC]
U.S. Environmental Protection Agency [EPA]
National Institutes of Environmental Health Sciences [NIEHS]
National Toxicology Program [NTP]
U.S. Food and Drug Administration [FDA]
The Retinoid X receptor (RXR), a nuclear hormone receptor expressed in liver, spleen, placenta, epidermis, central nervous system. These receptors are able to form homo and heterodimers with other nuclear receptors and due to this heterodimerizing ability, RXR functions as master regulators producing diverse physiological effects. Three subtypes of RXR exist; alpha, beta and gamma. Retinoid X receptor alpha (RXR-alpha) has potential roles in metabolic signaling pathways, skin alopecia, dermal cysts, cardiac development, insulin sensitization etc. Therefore screening environmental chemicals on RXR-alpha signaling can be used for the studies focused on such therapeutic applications. For quantification of RXR-alpha ligands signaling, GeneBLAzer RXR alpha-UAS-bla HEK 293T (Life Technologies, Carlsbad, CA) cells containing a beta-lactamase reporter-gene under control of Retinoid X receptor-alpha response element were used to screen Tox21 10K library. The cytotoxicity of the Tox21 compound library against the RXR-alpha HEK 293T cell line was tested in parallel by measuring cell viability using CellTiter-Glo assay (Promega Corporation, Madison, WI) in the same wells.
Tox21 Assay Protocol Summary:
RXR-alpha HEK 293T cells were dispensed at 2,000 cells/6 uL of assay medium containing 2% charcoal-stripped FBS using a Multidrop Combi (ThermoFisher Scientific, Waltham, MA) dispenser. The assay was performed in black wall/clear-bottom 1536-well plates (Greiner Bio-One North America Inc. Monroe, NC). Tetraoctyl ammonium bromide was used as a positive control in the cytotoxicity screen. After the assay plates were incubated at 37 C and 5% CO2 for 5 hr, 23 nL of compounds dissolved in DMSO, positive control or DMSO only were transferred to the assay plate by a Pintool station (Kalypsys, San Diego, CA). The assay plates were incubated at 37 C and 5% CO2 for 16 hr. One uL of LiveBLAzer B/G FRET substrate (Life Technologies) was added using a Flying Reagent Dispenser (FRD) (Aurora Discovery, San Diego, CA) and the plates were incubated at room temperature for 2 hr. Fluorescence intensity (405 nm excitation, 460/530 nm emission) was measured using an Envision plate reader (PerkinElmer, Shelton, CT). For cytotoxicity, 4 uL/well of CellTiter-Glo reagent was added into the assay plates using an FRD. After 30 min incubation at room temperature, the luminescence intensity was measured using a ViewLux plate reader (PerkinElmer).

| SMILES | Potency | activity change, negative = cytotoxicity |
| --- | --- | --- |
| O=C(O)CCCc1c[nH]c2ccccc12 | inactive | – |
| CCCCCCCCCCCCCCCCCC(=O)OCC(CC)CCCC (stereo not given) | inactive | – |
| CC(CCc1ccc(O)cc1)NCCc1ccc(O)c(O)c1 (stereo not given) | inactive | – |
| CC(=O)OCC(=O)[C@@]1(OC(C)=O)[C@@H](C)C[C@H]2[C@@H]3C[C@H](F)C4=CC(=O)C=C[C@]4(C)[C@@]3(F)[C@@H](O)C[C@@]21C | inactive | – |
| c1ccc(CCCc2ccncc2)cc1 | inactive | – |
| Cc1ccc(S(=O)(=O)NC(=O)NC2CCCCC2)cc1 | inactive | – |
| COc1ccc(-n2nc(C(F)F)cc2-c2ccc(S(C)=O)cc2)cc1 (stereo not given) | inactive | – |
| CCCCCc1ccco1 | inactive | – |
| CCCCCCCCCCCCCOC(=O)CCSCCC(=O)OCCCCCCCCCCCCC | – | 10.7% [at 15.8 µM] (inactive) |
| CC(=O)N[C@@H](Cc1ccc(O)cc1)C(=O)O | inactive | – |
| CCN(CC)CCNC(=O)c1cc(Cl)c(N)cc1OC | inactive | – |
| CC(C)(C(=O)c1cccnc1)c1cccnc1 | inactive | – |
| CN=C(N)NC(=O)Nc1c(C)cccc1C | inactive | – |
| OCC(CO)n1cnc(-c2ccc(F)cc2)c1-c1ccnc(Oc2ccccc2)n1 | inactive | – |
| O=[N+]([O-])c1ccc2ncccc2c1 | inactive | – |
| CCOC(=O)c1ccc(NC(=O)CN2CCCCC2)cc1 | inactive | – |
| COc1cc(NS(=O)(=O)c2ccc(N)cc2)nc(C)n1 | inactive | – |
| CCCCCCC(O)CCCCCCCCCCC(=O)OC (stereo not given) | inactive | – |
| CNC1CCCN(c2c(F)cc3c(=O)c(C(=O)O)cn(C4CC4)c3c2OC)C1 (stereo not given) | inactive | – |
| CC(C)(C)NCC(O)COc1cccc2c1C[C@H](O)[C@H](O)C2 (stereo not given in full) | inactive | – |

| SMILES | Potency | activity change, negative = cytotoxicity |
| --- | --- | --- |
| CC(C)OC(=O)c1ccccc1C(=O)OC(C)C | inactive | – |
| Cc1oc(=O)oc1COC(=O)[C@@H]1N2C(=O)[C@@H](NC(=O)[C@H](N)c3ccccc3)[C@H]2SC1(C)C | inactive | – |
| NC(=O)CCCCC(N)=O | inactive | – |
| CCc1ccc(C)cc1 | inactive | – |
| NC(=O)c1ccccc1[N+](=O)[O-] | inactive | – |
| CC(C)COC(=O)c1ccc(O)cc1 | inactive | – |
| COc1ccc(C(=O)NCc2ccc(OCCN(C)C)cc2)cc1OC | inactive | – |
| CCN(CC)CC(=O)Nc1c(C)cccc1C(=O)OC | inactive | – |
| CCCCCCCCCCCCCCCC(=O)OCC | inactive | – |
| c1ccc(CNc2ncnc3c2ncn3C2CCCCO2)cc1 (stereo not given) | inactive | – |
| COC(CC(C)CCCC(C)(C)O)OC (stereo not given) | inactive | – |
| CC(=O)OC(C)C[N+](C)(C)C (stereo not given) | inactive | – |
| O=C(O)CCS | inactive | – |
| C[C@@H]1C[C@H]2[C@@H]3CCC4=CC(=O)C=C[C@]4(C)[C@@]3(F)[C@@H](O)C[C@]2(C)[C@@]1(O)C(=O)COP(=O)(O)O | inactive | – |
| CCOc1ncc(F)c(=O)[nH]1 | inactive | – |
| C=CC(=O)O | inactive | – |
| CC(=O)OCCC1CCCCC1 | inactive | – |
| O=C(O)c1cccc(Oc2ccccc2)c1 | inactive | – |
| Cc1cc([N+](=O)[O-])ccc1N | inactive | – |
| O=P(O)(O)Oc1ccccc1 | inactive | – |

— PubChem BioAssay (Tox21)
